“And” between values parts separate entries of the source, which are not always exact repeats. Equal entries are not always repeated. Screen size: about 5,500 compounds; about 2,000 (36%) were called active. Not shown: some 18% with an inconclusive outcome. Rule as the data show it: active = normalized growth mostly below about 0.91 (no sharp cut-off); inconclusive = no clear call, values can overlap the other calls; inactive = mostly above about 0.92. The list shows a part of the results.
Assay: chemical genetic growth profiling, strain panel (AID 1159580);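 also: tested at 20 µM; growth read once vehicle control cultures reached saturation at 30 °C; 1 = growth at the plate median or of vehicle wells; lower values mean less growth of the strain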
Details: S. cerevisiae deletion strains, growth OD

Measured: normalized growth

C=C1[C@H]2CC[C@@]3(C)[C@H](c4ccoc4)OC(=O)C[C@]13O[C@H]1C[C@H](O)C(C)(C)[C@H](CC(=O)OC)[C@]12C
inactive: locus YAL021C, strain ccr4, hits give low values 0.998 | locus YAL026C, strain drs2, hits give low values 1.05 | locus YAL030W, strain snc1, hits give low values 1.02 | locus YBL061C, strain skt5, hits give low values 1.02 | locus YBR009C, strain hhf1, hits give low values 1.01 | locus YBR021W, strain FUR4, hits give low values 0.985 | locus YBR023C, strain chs3, hits give low values 1.01 | locus YBR171W, strain sec66, hits give low values 1.02 | locus YBR229C, strain ROT2, hits give low values 0.999 | locus YBR231C, strain swc5, hits give low values 1.04 | locus YBR279W, strain paf1, hits give low values 1.02 | locus YCL011C, strain gbp2, hits give low values 1.01 | locus YCL016C, strain dcc1, hits give low values 1 | locus YCL029C, strain bik1, hits give low values 1.01 | locus YCL061C, strain MRC1, hits give low values 1.03 | locus YCL069W, strain vba3, hits give low values 1.02 | locus YCR088W, strain abp1, hits give low values 1.02 | locus YDL005C, strain med2, hits give low values 1.02 | locus YDL035C, strain GPR1, hits give low values 1 | locus YDL040C, strain nat1, hits give low values 1.02 | locus YDL074C, strain BRE1, hits give low values 0.99 | locus YDL101C, strain DUN1, hits give low values 1 | locus YDL134C, strain PPH21, hits give low values 1 | locus YDL185W, strain tfp1, hits give low values 1.03 | locus YDL192W, strain arf1, hits give low values 1.02 | locus YDR001C, strain nth1, hits give low values 1.02 | locus YDR069C, strain doa4, hits give low values 1.03 | locus YDR101C, strain arx1, hits give low values 1.01 | locus YDR137W, strain rgp1, hits give low values 0.975 | locus YDR159W, strain sac3, hits give low values 1.04 | locus YDR162C, strain NBP2, hits give low values 1.01 | locus YDR195W, strain ref2 1.03 | locus YDR297W, strain sur2, hits give low values 1.03 | locus YDR318W, strain mcm21, hits give low values 1.02 | locus YDR334W, strain swr1, hits give low values 1.02 | locus YDR335W, strain msn5, hits give low values 1.02 | locus YDR388W, hits give low values 1.02 | locus YDR392W, strain spt3, hits give low values 0.927 | locus YDR502C, strain sam2, hits give low values 1.02 | locus YEL003W, strain gim4, hits give low values 1.03 | locus YEL037C, strain rad23, hits give low values 1.01 | locus YEL061C, strain CIN8 (second series), hits give low values 1.02 | locus YEL061C, strain CIN8, hits give low values 0.998 | locus YER015W, strain faa2, hits give low values 1.03 | locus YER016W, strain bim1, hits give low values 1.02 | locus YER110C, hits give low values 1.02 | locus YER111C, strain swi4, hits give low values 1.03 | locus YER155C, strain BEM2 (second series), hits give low values 1.04 | locus YER155C, strain BEM2, hits give low values 1 | locus YER167W, strain BCK2, hits give low values 1 | locus YFR010W, strain ubp6, hits give low values 1.04 | locus YGL078C, strain dbp3, hits give low values 1.02 | locus YGL086W, strain mad1, hits give low values 1 | locus YGL167C, strain pmr1, hits give low values 1.02 | locus YGL173C, strain kem1, hits give low values 1.04 | locus YGL227W, strain vid30, hits give low values 1.03 | locus YGL240W, strain doc1, hits give low values 1.02 | locus YGL248W, strain PDE1, hits give low values 0.999 | locus YGL253W, strain hxk2, hits give low values 1.03 | locus YGR078C, strain PAC10, hits give low values 0.999 | locus YGR135W, strain pre9, hits give low values 1.02 | locus YGR252W, strain gcn5, hits give low values 1.02 | locus YHR013C, strain ard1, hits give low values 1 | locus YHR027C, strain rpn1, hits give low values 1.02 | locus YHR030C, strain SLT2, hits give low values 0.986 | locus YHR079C, strain IRE1 (second series), hits give low values 1.02 | locus YHR079C, strain IRE1, hits give low values 0.977 | locus YHR094C, strain hxt1, hits give low values 1.02 | locus YHR129C, strain ARP1, hits give low values 1.01 | locus YHR142W, strain chs7, hits give low values 1.01 | locus YHR200W, strain rpn10, hits give low values 1 | locus YIL066C, strain RNR3, hits give low values 1.01 | locus YIL073C, strain SPO22, hits give low values 1.07 | locus YIL125W, strain kgd1, hits give low values 1.01 | locus YIR030C, strain dcg1, hits give low values 1.02 | locus YJL092W, strain hpr5, hits give low values 1.03 | locus YJL095W, strain BCK1 (second series), hits give low values 1.02 | locus YJL095W, strain BCK1, hits give low values 1 and 0.979 | locus YJL115W, strain asf1, hits give low values 1.02 | locus YJL129C, strain trk1, hits give low values 1.02 | locus YJL134W, strain LCB3, hits give low values 1.01 | locus YJL154C, strain vps35, hits give low values 1.02 | locus YJL164C, strain tpk1, hits give low values 1 | locus YJL166W, strain qcr8, hits give low values 1.03 | locus YJL168C, strain set2, hits give low values 1.02 | locus YJL187C, strain SWE1 (second series), hits give low values 1 | locus YJR043C, strain POL32, hits give low values 0.991
